# EBV LMP1 NFkB = inhibitors of Epstein-Barr LMP1-induced NF-kappaB reporter. inhibition, % at 12.5 µM. LMP1-induced NF-kappaB luciferase reporter cells, luminescence. 350,000 compounds, 0.69% hits. AID 504558; in the data active = inhibition above about 41%
# SRC2 inh = inhibits human steroid receptor coactivator 2. HEK293 GAL4-SRC2 luciferase reporter, luminescence. Q15596. AID 651957. inhibition, % at 9 µM. 370,000 compounds, 0.17% hits;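 active = inhibition above the mean inhibition of all tested compounds plus 3 SD, set per campaign, cut at about 52% in these data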
# LRH-1 inv ag = NR5A2 inverse agonism in reporter assay; inhibition, % at 3.6 µM; O00482; HEK293T StAR-luciferase reporter, LRH-1 transfected, 24 h; 360,000 compounds, 0.13% hits;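 active = inhibition above the mean inhibition of all tested compounds plus 3 SD, cut at about 73% in these data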
# SRC1 inh = inhibits human SRC1 coactivator; Q15788; HEK293 GAL4-SRC1 luciferase reporter, luminescence; inhibition, % at 3.6 µM; 360,000 compounds, 0.12% hits; AID 588354;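 active = inhibition above the campaign mean plus 3 SD, with each screening campaign given its own cutoff, cut at about 60% in these data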
# SRC3 inh = inhibitors of human steroid receptor coactivator 3 (SRC3); Q9Y6Q9; HEK293 GAL4-SRC3 luciferase reporter, luminescence; inhibition, % at 3.6 µM; 360,000 compounds, 0.17% hits;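 active = inhibition above a per-campaign cutoff, the mean of all compounds plus 3 SD, cut at about 60% in these data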;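 note: higher means less SRC3-driven luciferase light from the GAL4 reporter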
# Hits are given with their value; - = inactive; ? = inconclusive; . = no result given; ! = not active in a repeat. Hits are enriched below; roughly 0.78% of the tested compounds scored in any of these assays.
SMILES,EBV LMP1 NFkB,SRC2 inh,LRH-1 inv ag,SRC1 inh,SRC3 inh
CCN1CCN(Cc2ccc(NC(=O)c3cc(NC(=O)c4cncc(-c5ccc(C#N)cc5)c4)cc(OC)c3)cc2C(F)(F)F)CC1,-,-,-,-,-
CN1CCN(CCCNC(=O)c2ccc3c(c2)N(Cc2ccc(F)cc2)CCS3)CC1,67,-,-,-,-
Cc1ccc(C(=O)N/N=C/c2ccc([N+](=O)[O-])s2)cc1,-,82.8,-,-,-
CC(c1ccccc1)c1nnc(NC(=O)Nc2ccccc2)s1 (configuration not stated),-,-,-,-,-
COc1cc2ccccc2ccc1=NO,-,54,-,-,-
Nc1[nH]c2cc(Cl)ccc2c1C(=O)NCCc1ccc(Cl)cc1,.,-,.,.,.
CC1=CC(C)(C)Nc2ccc(OC(=O)C(C)N3C(=O)c4ccccc4C3=O)cc21 (configuration not stated),-,63.1,-,-,-
COc1ccc(-c2nc3ccccc3c(C(=O)Nc3ccc(S(=O)(=O)Nc4cc(C)on4)cc3)c2C)cc1,50,.,-,-,-
CC(C)(C)c1nnc(N/N=C/c2cc(Br)ccc2O)n(N)c1=O,?,-,-,67,76
CCOc1ccc(C(=O)Nc2nnc(SCC(=O)NCC3CCCO3)s2)cc1 (configuration not stated),61,-,-,-,-
Cc1ccc(Cl)cc1NC1=C/C(=N\S(=O)(=O)c2cccs2)c2ccccc2C1=O,60!,-,-,72!,85!
Cc1ccc(C(=O)Nc2ccc(CC(=O)O)cc2)o1,-,-,-,-,-
COC(=O)[C@]12C[C@H](CC(=O)N3CCC(c4ccccc4)CC3)C(=O)N(CCc3ccc(OC)c(OC)c3)C1=C[C@H](C1CCCC1)O[C@@H]2C,.,-,.,.,.
COc1ccc(-c2cnc(NCc3cc4c(cc3[N+](=O)[O-])OCO4)n2C)cc1,66,-,-,-,-
CC(=O)N1CCc2cc(S(=O)(=O)NCCC(=O)N(C)C3CCCCC3)ccc21,.,-,.,.,.
Cc1ccc(C(=O)Nc2cccc(C(=O)O)c2)cc1S(=O)(=O)N1CCCCC1,44.1,.,-,-,-
COC(=O)[C@@]12CCCCC3=C1N(CCC3)C(=O)[C@H]2CC(=O)N1CCCC1,.,-,.,.,.
Oc1ccc(/C=C/c2ccc3ccccc3n2)cc1,48,-,-,-,-
COc1ccc(S(=O)(=O)N2CCC(C(=O)NC3CC3)CC2)cc1OC,67.3,-,-,-,-
CC1(C)CC(=O)C=C(NCCN2CCN(C(=S)Nc3ccccc3)CC2)C1,69.7,-,-,-,-
CC1=CC(C)(C)Nc2ccc(OC(=O)c3ccco3)cc21,-,54.6,-,-,-
CCN1CCN(Cc2ccc(NC(=O)c3ccc(C)c(NC(=O)c4cncc(-c5cccs5)c4)c3)cc2C(F)(F)F)CC1,71,.,-,-,-
CCN1CCN(Cc2ccc(NC(=O)c3ccc(C)c(NC(=O)N4CCNC4=O)c3)cc2C(F)(F)F)CC1,47.2!,-,-,-,-
CC(=O)N1N=C(c2ccco2)CC1c1cccs1 (configuration not stated),-,-,-,-,-
COc1cc(/C=N/NC(=S)Nc2cccc(C(=O)O)c2)ccc1O,74,-,-,-,-
SMILES,EBV LMP1 NFkB,SRC2 inh,LRH-1 inv ag,SRC1 inh,SRC3 inh
Nc1nc2cc3c(cc2cc1C(=O)NCCc1c[nH]c2ccccc12)OCO3,.,-,.,.,.
O=C(Nc1ccc(Cl)c(Cl)c1)Nc1nc(-c2ccccc2)cs1,55.8,-,-,-,-
Cc1cc(C)cc(NC(=O)OC2CCC23CCCCC3)c1 (configuration not stated),.,-,.,.,.
Nc1ccn([C@@H]2O[C@H](CO)[C@@H](O)[C@@H]2O)c(=O)n1,53,-,-,-,-
CN(C)c1ccc(/C=C/c2nc3ccccc3s2)cc1,-,54,-,-,64
CN1CCN(c2ccc(NC(=O)N3CCc4ccccc43)cc2)CC1,60.4,-,-,-,-
Cc1cc(C(=O)COC(=O)c2ccc[nH]c2=O)c(C)n1-c1ccc(F)cc1,-,-,-,-,-
COc1ccc(-c2ccc(NC(=O)c3ccco3)cc2)nn1,57,-,-,-,-
Cc1nn2cc(-c3ccc(-c4ccccc4)cc3)nc2s1,-,-,-,-,-
Cc1cc(C)c2nc(C(F)(F)F)c(C#N)c(N)c2c1,-,-,-,-,-
CC1CCN(C2=NC(=O)N(c3ccc(Br)cc3)C(=O)C2)CC1,.,-,.,.,.
Cc1ccc(NC2=C/C(=N\S(=O)(=O)c3cccs3)c3ccccc3C2=O)c(C)c1,95,.,-,67,70
O=C1C(Nc2ccc(O)cc2)=C/C(=N/S(=O)(=O)c2cccs2)c2ccccc21,96,71,86,88,90
CCNC(=S)Nc1sc2c(c1C#N)CCC(C)C2 (configuration not stated),59.4,-,-,-,-
COc1ccc(-c2cc(C(=O)NC3CC3)c3ccccc3n2)cc1,-,-,-,-,-
O=C(CCc1ccccc1)N[C@H]1[C@@H](O)CCC[C@]12C(=O)N(Cc1ccccc1)c1ccccc12,.,-,.,.,.
O=C(Nc1ccc(Cl)cc1)c1ccco1,57,-,-,-,-
O=c1c(Br)ccc(Br)cc1Br,-,58,-,-,-
CCOC(=O)C(C(C)=O)c1c(Br)c(O)c(O)c2c(C(=O)c3ccc(C)cc3)coc12 (configuration not stated),-,-,-,-,80
COc1cccc(C(=O)NCCN2C(=O)C3C4C=CC(C4)C3C2=O)c1 (configuration not stated),.,-,.,.,.
Nc1nc(=S)c2ncn([C@@H]3O[C@H](CO)[C@@H](O)[C@H]3O)c2[nH]1,-,-,81,-,-
COc1cc(NC2c3ccccc3C(=O)N2c2ccc(C)cn2)cc(OC)c1OC (configuration not stated),-,-,-,-,-
Cc1ccc(C(=O)Nc2ccc3c(c2)OCCO3)c(Cl)c1,47,-,-,-,-
OC(c1ccccc1)(c1ccccc1)C1CCN(CCCOc2ccc(-c3cccnc3)cc2)CC1,.,-,.,.,.
N#Cc1ccc(-c2csc(NNC(=O)c3ccccc3)n2)cc1,-,-,-,-,-
SMILES,EBV LMP1 NFkB,SRC2 inh,LRH-1 inv ag,SRC1 inh,SRC3 inh
CCC(=O)NC(c1ccc(Cl)cc1Cl)c1ccc2cccnc2c1O (configuration not stated),49,-,-,-,-
COc1ccc2c(c1)CN1C(=O)N(CC(C)C)S(=O)(=O)CC21 (configuration not stated),.,-,.,.,.
COC(=O)C1CN(Cc2ccccc2)CCS(=O)(=O)N1Cc1ccc(OC)cc1 (configuration not stated),.,-,.,.,.
CC1CCN(c2nc3ccc(C(=O)NCCCN4CCCCC4)cc3s2)CC1,-,-,-,-,-
Cc1ccc(-n2c(C)cc(C(=O)COc3cccnc3[N+](=O)[O-])c2C)cc1,-,-,-,-,-
CC(=NNc1ccc2ccccc2n1)c1ccccn1,.,-,.,.,.

# From PubChem BioAssay
